Measured values from PubChem BioAssay.
Active and inactive are the calls of the source.

What was measured:
[1] = E. coli DRC41 culture turbidity changes, primary screen, E. coli filamentation inducer project, strain DRC41, OD650, 48 h (AID 1152);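 further: E. coli MC1000 strain DRC41 lacking acrAB efflux pump and sulA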; details: E. coli DRC41 (acrAB sulA), higher = more signal, called active from +8 up or from −8 down
[2] = small-molecule binders of probe aLefty1, primary screen, biochemical, small-molecule microarray, 635/667 nm fluorescence (AID 1153); details: higher = more signal;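 further: score merges spot fluorescence with signal-to-noise ratio from the scanned slide images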
[3] = PSAC antagonists in infected red cells, primary screen, cell-based, P. falciparum Indochina, OD700, 1 h (AID 1154); details: P. falciparum Indochina infected RBC osmotic lysis, higher = more signal, called active from +8 up or from −8 down
[4] = PSAC antagonists in infected red cells, primary screen, cell-based, P. falciparum Indochina, OD700, 2 h (AID 1155);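 further: lysis reports solute entry through the parasite surface anion channel PSAC; channel blockers reduce lysis of infected cells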; details: P. falciparum Indochina infected erythrocytes, osmotic lysis OD700; higher = more signal, called active from +8 up or from −8 down
[5] = osmotic lysis modulators in infected erythrocytes, primary screen, PSAC antagonist project, cell-based, P. falciparum Indochina, OD700, 3 h (AID 1156); details: higher = more signal, called active from +8 up or from −8 down
[6] = PSAC antagonists in infected red cells, primary screen, cell-based, P. falciparum Indochina, OD700, 18 h (AID 1157); details: P. falciparum Indochina infected erythrocytes, osmotic lysis OD700, 18 h; higher = more signal, called active from +8 up or from −8 down
[7] = modulators of S6 phosphorylation in cells, primary screen, cell-based, A549, cytoblot, luminescence, serum-stimulated (AID 1158); details: A549 phospho-S6 cytoblot, 5 h, higher = more signal;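 further: serum-stimulated A549 lung adenocarcinoma cells; signal is phosphorylated S6 detected by cytoblot immunostaining with HRP secondary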
[8] = biological target: NADPH oxidase 2 (Homo sapiens) (UniProt P04839); test: NOX2-dependent H2O2 signal modulators, primary screen, NOX inhibitor project, cell-based, HEK293-NOX2, PMA-stimulated, Amplex Red fluorescence (AID 1159); details: 45 min, higher = more signal, called active from +8 up or from −8 down; further: test concentration not given here
Sequence of NADPH oxidase 2 (Homo sapiens) (P04839 whole entry, looked up): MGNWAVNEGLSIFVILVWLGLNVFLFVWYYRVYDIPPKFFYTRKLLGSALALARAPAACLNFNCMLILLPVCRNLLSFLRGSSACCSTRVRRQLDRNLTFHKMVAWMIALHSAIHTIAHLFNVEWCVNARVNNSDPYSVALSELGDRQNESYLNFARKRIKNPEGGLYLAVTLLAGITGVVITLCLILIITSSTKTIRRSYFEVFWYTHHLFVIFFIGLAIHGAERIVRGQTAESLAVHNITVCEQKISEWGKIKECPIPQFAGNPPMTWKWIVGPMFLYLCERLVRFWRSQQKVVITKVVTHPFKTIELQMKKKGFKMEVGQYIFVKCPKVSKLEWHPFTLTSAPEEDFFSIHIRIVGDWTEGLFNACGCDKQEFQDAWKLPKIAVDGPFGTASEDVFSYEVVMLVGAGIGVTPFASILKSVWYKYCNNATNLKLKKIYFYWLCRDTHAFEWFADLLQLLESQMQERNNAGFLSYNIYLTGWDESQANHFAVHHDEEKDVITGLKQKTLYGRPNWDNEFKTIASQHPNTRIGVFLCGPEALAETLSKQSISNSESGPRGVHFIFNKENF

[9] = biological target: NADPH oxidase 4 (Homo sapiens) (UniProt Q9NPH5); test: NOX4-dependent H2O2 signal modulators, primary screen, NOX inhibitor project, cell-based, HEK293-NOX4, tetracycline-induced, Amplex Red fluorescence (AID 1160); details: 45 min, higher = more signal, called active from +8 up or from −8 down
Sequence of NADPH oxidase 4 (Homo sapiens) (Q9NPH5 whole entry, looked up): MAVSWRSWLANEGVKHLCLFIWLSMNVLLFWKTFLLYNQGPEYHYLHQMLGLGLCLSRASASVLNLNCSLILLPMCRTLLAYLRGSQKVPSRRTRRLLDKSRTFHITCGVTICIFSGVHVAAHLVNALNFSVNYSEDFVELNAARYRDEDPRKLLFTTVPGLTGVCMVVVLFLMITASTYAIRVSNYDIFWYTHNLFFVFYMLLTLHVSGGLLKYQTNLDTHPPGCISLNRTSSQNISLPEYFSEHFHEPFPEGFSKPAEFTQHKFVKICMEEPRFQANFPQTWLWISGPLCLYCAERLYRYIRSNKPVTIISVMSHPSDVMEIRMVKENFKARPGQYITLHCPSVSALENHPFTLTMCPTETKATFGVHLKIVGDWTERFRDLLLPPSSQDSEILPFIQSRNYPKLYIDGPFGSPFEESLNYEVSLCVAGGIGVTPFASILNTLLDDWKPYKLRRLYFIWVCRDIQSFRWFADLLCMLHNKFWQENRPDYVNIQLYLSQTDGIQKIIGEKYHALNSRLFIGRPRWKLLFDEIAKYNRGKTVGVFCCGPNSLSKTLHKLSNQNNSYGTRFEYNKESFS

[10] = biological target: NADPH oxidase 5 (Homo sapiens) (UniProt Q96PH1); test: NOX5-dependent H2O2 signal modulators, primary screen, NOX inhibitor project, cell-based, HEK293-NOX5, Amplex Red fluorescence (AID 1161); details: HEK293-NOX5, ionomycin, 45 min, higher = more signal
Sequence of NADPH oxidase 5 (Homo sapiens) (Q96PH1 whole entry, looked up): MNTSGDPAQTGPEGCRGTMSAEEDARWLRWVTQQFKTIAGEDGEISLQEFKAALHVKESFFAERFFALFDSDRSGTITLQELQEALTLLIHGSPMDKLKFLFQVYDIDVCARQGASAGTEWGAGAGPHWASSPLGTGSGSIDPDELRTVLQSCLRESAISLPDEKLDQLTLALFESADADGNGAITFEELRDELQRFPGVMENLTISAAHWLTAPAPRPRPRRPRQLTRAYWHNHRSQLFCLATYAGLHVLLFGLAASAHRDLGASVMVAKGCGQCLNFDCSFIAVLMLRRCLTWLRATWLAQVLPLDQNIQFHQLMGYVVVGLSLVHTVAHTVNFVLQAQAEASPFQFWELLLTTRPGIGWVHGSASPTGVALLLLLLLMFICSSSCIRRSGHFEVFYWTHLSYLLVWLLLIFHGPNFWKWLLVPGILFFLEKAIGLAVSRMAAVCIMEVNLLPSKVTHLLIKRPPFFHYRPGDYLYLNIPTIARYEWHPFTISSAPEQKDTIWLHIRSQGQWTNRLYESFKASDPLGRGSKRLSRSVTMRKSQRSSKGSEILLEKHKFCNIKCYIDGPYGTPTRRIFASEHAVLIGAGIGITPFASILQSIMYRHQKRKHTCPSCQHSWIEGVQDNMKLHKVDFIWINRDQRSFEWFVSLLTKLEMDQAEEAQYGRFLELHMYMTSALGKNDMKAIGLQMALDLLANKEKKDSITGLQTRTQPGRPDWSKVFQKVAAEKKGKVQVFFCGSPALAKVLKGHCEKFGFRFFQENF

| Compound | z-score [1] | composite z-score [2] | z-score [3] | z-score [4] | z-score [5] | z-score [6] | z-score [7] | z-score [8] | z-score [9] | z-score [10] |
| --- | --- | --- | --- | --- | --- | --- | --- | --- | --- | --- |
| CO[C@H]1O[C@H](CO)[C@@H](OC(=O)Nc2cccc(F)c2)[C@H](OC(=O)Nc2ccccc2-c2ccccc2)[C@H]1OC(=O)Nc1ccccc1-c1ccccc1 | -0.732 (inactive) | 0.302 | 4.41 (inactive) | 1.22 (inactive) | -2.85 (inactive) | 0.937 (inactive) | -0.309 | -5.73 (inactive) | -1.02 (inactive) | -1.21 |
| COc1cc(NN2C(C(O)c3ccccc3)C=CC3C(=O)N(C)C(=O)C32)cc(OC)c1OC (stereo not given) | -1.05 (inactive) | 0.0455 | 0.758 (inactive) | 0.34 (inactive) | 1.21 (inactive) | -0.447 (inactive) | 1.44 | -3.07 (inactive) | -5.77 (inactive) | -6.19 |
| COCCOC(=O)N1C(=O)[C@@]2(c3cc(C#CCNC(N)=O)ccc31)[C@H](c1ccc(O)cc1)N1[C@H](c3ccccc3)[C@H](c3ccccc3)OC(=O)[C@H]1[C@@H]2C(=O)N1CCN(c2ncccn2)CC1 | -0.279 (inactive) | -0.191 | 2.78 (inactive) | 1.32 (inactive) | 0.528 (inactive) | 0.973 (inactive) | -0.43 | 1.23 (inactive) | -0.121 (inactive) | 1.13 |
| C=C(C)[C@@H]1CC=C(C(O)C2C=CC3C(=O)N(c4ccccc4)C(=O)C3N2Nc2ccc(C#N)cc2)CC1 (stereo not given in full) | -2.24 (inactive) | 0.619 | 9.15 (active) | 3.26 (inactive) | 0.625 (inactive) | 2.49 (inactive) | -0.66 | -1.94 (inactive) | -3.56 (inactive) | -2.27 |
| COC(=O)C1=CC(CCCO)=CC(c2ccc(CN3CCCC3)cc2)N(Cc2cc3c(cc2Br)OCO3)C=C1C(=O)OC (stereo not given) | 0.235 (inactive) | 0.744 | 0.903 (inactive) | 0.408 (inactive) | 1.23 (inactive) | 0.082 (inactive) | 0.158 | 1.64 (inactive) | -0.638 (inactive) | 0.399 |
| COc1ccc(CCNC(=O)[C@@]2(Cc3ccccc3I)c3ccccc3C(=O)N(Cc3ccccc3Cl)[C@H]2c2ccc(CO)cc2)cc1 | -1.2 (inactive) | 0.893 | 4.53 (inactive) | 1.52 (inactive) | 1.55 (inactive) | 0.473 (inactive) | 0.0403 | 0.898 (inactive) | 0.183 (inactive) | 1.39 |
| COc1ccc(C#Cc2ccc3c(c2)[C@]2(C(=O)N3)[C@H](C(=O)N3CCCCCCC3)[C@H]3C(=O)O[C@H](c4ccccc4)[C@H](c4ccccc4)N3[C@@H]2c2ccc(O)cc2)cc1 | -0.821 (inactive) | 2.04 | 0.445 (inactive) | 0.391 (inactive) | -0.562 (inactive) | 0.271 (inactive) | -0.0624 | 0.697 (inactive) | 0.174 (inactive) | 0.00156 |
| [N-]=[N+]=Nc1ccccc1C[C@@]1(C(=O)O)N=C(c2ccc(OCCCO)cc2)O[C@@H]1c1ccccc1N=[N+]=[N-] | -0.855 (inactive) | 0.384 | 29.2 (active) | 24.7 (active) | 0.648 (inactive) | 4.53 (inactive) | 0.664 | -0.041 (inactive) | 1.17 (inactive) | 1.57 |
| O=C1OCC=C[C@H]2OC34C=CCN(c5ccc6ccccc6c5)C(=O)[C@H]3N(CCCCCO)C(=O)[C@@H]4[C@@H]12 (stereo not given in full) | -0.186 (inactive) | 0.407 | 2.04 (inactive) | 0.132 (inactive) | 1 (inactive) | 0.162 (inactive) | -0.798 | 1.57 (inactive) | 0.056 (inactive) | 2.93 |
| O=C1C2C=CC(C(O)c3cc(C(F)(F)F)cc(C(F)(F)F)c3)N(Nc3ccccc3F)C2C(=O)N1c1ccccc1 (stereo not given) | -2.27 (inactive) | 1.01 | 4.38 (inactive) | 1.93 (inactive) | -3.51 (inactive) | 2.35 (inactive) | -0.746 | -0.648 (inactive) | -4.37 (inactive) | -1.58 |
| C=CC1c2cc(O)c(OC)cc2CCN1Cc1ccc([N+](=O)[O-])o1 (stereo not given) | 1.09 (inactive) | 0.0455 | 7.89 (inactive) | 1.17 (inactive) | -0.0585 (inactive) | 0.596 (inactive) | 0.325 | -3.42 (inactive) | -3.12 (inactive) | -3.25 |
| COCCOC(=O)N1C(=O)[C@@]2(c3ccccc31)[C@H](c1ccccc1OCCO)N1[C@H](c3ccccc3)[C@H](c3ccccc3)OC(=O)[C@H]1[C@@H]2C(N)=O | -0.714 (inactive) | 0.221 | 3.59 (inactive) | 1.18 (inactive) | -0.463 (inactive) | 0.689 (inactive) | 0.231 | 1.88 (inactive) | 0.787 (inactive) | 0.212 |
| Cc1ccc(S[C@]2(C(=O)NCc3ccccc3)CC(=O)N(Cc3cc(C(F)(F)F)cc(C(F)(F)F)c3)[C@@H]2c2ccc(CO)cc2I)cc1 | 1.66 (inactive) | 0.0903 | 3.13 (inactive) | 0.769 (inactive) | -0.0654 (inactive) | 0.598 (inactive) | 0.209 | 1.69 (inactive) | -1.24 (inactive) | 1.28 |
| CC(C)N1CC=CC23O[C@@H]4/C=C\CCCOC(=O)C4[C@H]2C(=O)N(CCCCCCO)[C@@H]3C1=O (stereo not given in full) | 2.15 (inactive) | 0.248 | 0.904 (inactive) | 0.0039 (inactive) | 0.622 (inactive) | 0.133 (inactive) | 0.842 | 1 (inactive) | 0.105 (inactive) | 1.92 |
| CC(C)C[C@@H]1NC(=O)CNC(=O)[C@@]23C(=O)N[C@@H](Cc4ccccc4)C2[C@H](C)[C@@]2(C)O[C@H]2C3/C=C/C/C=C\CNC1=O (stereo not given in full) | -0.455 (inactive) | -0.0265 | 0.349 (inactive) | -0.262 (inactive) | 0.183 (inactive) | -0.16 (inactive) | -0.0425 | 0.217 (inactive) | 1.1 (inactive) | 0.149 |
| Cc1ccc(N2C(=O)c3ccccc3[C@](C)(C(=O)NCc3ccccc3)[C@@H]2c2ccc(CO)cc2)nc1 | 0.465 (inactive) | 0.205 | 2.01 (inactive) | 0.161 (inactive) | 0.385 (inactive) | 0.305 (inactive) | 0.389 | 0.37 (inactive) | -1.75 (inactive) | -0.583 |
| CC(C)C[C@@H]1NC(=O)[C@@]23C(=O)N[C@@H](Cc4ccccc4)C2[C@H](C)[C@@]2(C)O[C@H]2C3/C=C/C/C=C\CNC(=O)[C@@H](C)NC1=O (stereo not given in full) | 0.767 (inactive) | -0.444 | 0.961 (inactive) | -1.13 (inactive) | -0.826 (inactive) | -0.967 (inactive) | 0.338 | 0.848 (inactive) | 1.65 (inactive) | 0.953 |
| COCCOC(=O)N1C(=O)[C@@]2(c3cc(C#Cc4ccc(OC)cc4)ccc31)[C@H](c1ccc(OCCO)cc1)N1[C@H](c3ccccc3)[C@H](c3ccccc3)OC(=O)[C@H]1[C@@H]2C(=O)Nc1nc2ccccc2s1 | 0.905 (inactive) | 0.101 | 4.12 (inactive) | 2.5 (inactive) | -0.16 (inactive) | 2.13 (inactive) | 0.0972 | 1.29 (inactive) | 0.402 (inactive) | 0.944 |
| C=C[C@@H](OC)[C@H](OC(=O)Nc1ccc(OC)cc1)c1ccc(OC)c(O)c1 | 0.139 (inactive) | -0.123 | 2.48 (inactive) | 0.96 (inactive) | 0.0081 (inactive) | 0.45 (inactive) | -0.0451 | -2.52 (inactive) | -1.04 (inactive) | -1.2 |
| O=C(NCCN1CCOCC1)[C@@H]1c2ccccc2C(=O)N(Cc2ccccc2)[C@H]1c1ccc(CO)cc1 | 0.347 (inactive) | -0.101 | 1.23 (inactive) | -0.222 (inactive) | 0.766 (inactive) | -0.0161 (inactive) | -0.214 | -1.71 (inactive) | -0.652 (inactive) | -2.89 |
| C=CCNC(=O)[C@@H]1[C@H]2C(=O)O[C@H](c3ccccc3)[C@H](c3ccccc3)N2[C@H](c2ccc(O)cc2)[C@@]12C(=O)Nc1ccc(C#CCC(C(=O)OC)C(=O)OC)cc12 | -0.482 (inactive) | -0.0544 | 5.99 (inactive) | 0.792 (inactive) | 2.3 (inactive) | 0.319 (inactive) | -0.45 | 1.97 (inactive) | 0.448 (inactive) | 1.25 |
| COc1ccc([Si](C)(C)[C@@H]2[C@@H](CC(=O)N3Cc4ccccc4C[C@H]3CO)O[C@]3(C(=O)N(c4ccccc4)c4ccccc43)[C@H]2C)cc1 | 0.162 (inactive) | 0.855 | 6.47 (inactive) | 1.76 (inactive) | 0.168 (inactive) | 1.65 (inactive) | 0.947 | 0.651 (inactive) | 0.71 (inactive) | 0.544 |
| CC1(C)C(=O)C(c2ccccc2)=C2CN3C(=O)N(CCc4ccccc4)C(=O)C3(Cc3ccc(C(F)(F)F)cc3)C=C21 (stereo not given) | -2.21 (inactive) | 0.349 | 0.582 (inactive) | 0.316 (inactive) | 0.482 (inactive) | 0.668 (inactive) | 0.0875 | -0.462 (inactive) | -1.68 (inactive) | -0.494 |
| CC(C)C(=C=CC[C@@H](O)c1cccc(OCCO)c1)C[C@@H](O)COCc1ccccc1 | 1.74 (inactive) | -0.504 | 12.8 (active) | -0.6 (inactive) | 1.76 (inactive) | -2.05 (inactive) | 3.5 | -1.19 (inactive) | -1.2 (inactive) | -2.4 |
| COc1cc(C(O)C2C=CC3C(=O)N(Cc4ccccc4)C(=O)C3N2n2cnnc2)cc(OC)c1OC (stereo not given) | 1.31 (inactive) | 0.431 | 1.15 (inactive) | -0.129 (inactive) | -0.666 (inactive) | -1.04 (inactive) | 0.866 | 1.24 (inactive) | -0.564 (inactive) | -0.665 |
| CN(C)C(=O)[C@@]1(CCC(=O)OC(C)(C)C)N=C(c2ccc(OCCCO)cc2)O[C@H]1c1ccccc1CN=[N+]=[N-] | 0.476 (inactive) | 0.121 | 14.6 (active) | 1.39 (inactive) | 0.668 (inactive) | 0.447 (inactive) | -0.25 | -1.73 (inactive) | -0.111 (inactive) | -0.901 |
